This passage reports growth inhibition results from PubChem BioAssay (NCI).

The nature of test [1]: NCI Yeast Anticancer Drug Screen. Data for the rad50 strain (AID 155).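 Further: 0% = growth of vehicle-only cultures of the same strain.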 Conditions: S. cerevisiae rad50 strain growth inhibition, hits give high values. Summed up: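 Yeast carrying a defined DNA repair defect were exposed to test compounds, and growth was compared with vehicle-treated controls to give percent inhibition.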
Test [2] in a line: NCI Yeast Anticancer Drug Screen. Data for the mec2-1 strain (AID 157). The conditions noted are these: S. cerevisiae mec2-1 strain, hits give high values. In a few lines: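 mec2-1 yeast strain, carrying an alteration in DNA damage repair or cell cycle control, was exposed to compounds; growth inhibition was measured relative to vehicle-treated controls.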
Test [3] in a line: NCI Yeast Anticancer Drug Screen. Data for the sgs1 mgt1 strain (AID 161).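 Further: 0% = growth of cultures given vehicle only.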 The conditions noted are these: S. cerevisiae sgs1 mgt1 strain, hits give high values. Summed up: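 Yeast cells carrying a defined DNA-repair defect were exposed to test compounds. Growth inhibition was measured relative to vehicle-treated controls.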
Test [4] is described as follows: NCI Yeast Anticancer Drug Screen. Data for the cln2 rad14 strain (AID 165).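 Further: 0% = growth equal to vehicle treated cultures.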 Conditions: S. cerevisiae cln2 rad14 strain, hits give high values. In a few lines:
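Yeast carrying cln2 and rad14 alterations (cell cycle control and DNA damage repair) were exposed to compounds. Growth inhibition was measured against vehicle-treated controls.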

Test [5] in a line: NCI Yeast Anticancer Drug Screen. Data for the bub3 strain (AID 167). Conditions: S. cerevisiae bub3 mutant strain, hits give high values. In a few lines:
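Compounds were applied to a genetically altered yeast strain carrying a cell-cycle control defect. Growth inhibition was scored against vehicle-treated controls.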

Test [6] in a line: NCI Yeast Anticancer Drug Screen. Data for the mlh1 rad18 strain (AID 175). Conditions: S. cerevisiae mlh1 rad18 strain growth inhibition, hits give high values. Summed up: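 Growth inhibition of the yeast strain was measured after compound exposure and expressed relative to vehicle-treated controls. The strain carries defined defects in DNA damage repair.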
Where [7] appears, read: at 5.0 µM (retest, dose inferred, filed as 0.5).
[8] abbreviates: at 50.0 µM (retest, dose inferred, filed as 5.0).

This is part of a sample that, as a whole, favours compounds with a hit. Of some 79,000 tested, about 15% had one in any assay. Values without a mark were called inactive. The source made the active and inactive calls. No stated cut-off is given here; in the data, active means growth inhibition above about 70%; inactive means the rest. *1 amine or outer side, *2 acyl side, *3 side chain or, on linkers, in order; H or OH if unused. Where a SMILES comes first, the peptide text is derived from it. Bridges are numbered along the chain shown (N, C = ends). Roman numbers before positions name the chains, in order. [ ]: non-standard residue; d: D form. Actinocin(9to1) = Cc1c2oc3c(C)ccc(C(=O)[*:1])c3nc-2c(C(=O)[*:2])c(N)c1=O; NMeV = CN[CH](C(=O)O)C(C)C; Pip = O=C(O)[CH]1CCCCN1; Sar = CNCC(=O)O

With `O=[N+]([O-])c1ccc(O)c(C=Nc2ccccc2)c1`, the growth inhibition in test [1] (setting [7]) was -114%; in test [1] (setting [8]), 31%; in test [1] (at 50.0 µM), 74.3% (active); in test [2] (setting [7]) it was -50%; in test [2] (setting [8]), -21%; in test [2] (at 50.0 µM), 69.5%. Moreover, the growth inhibition in test [3] (setting [7]) was -51%; in test [3] (setting [8]) it was 0%; in test [3] (at 50.0 µM) it was 64%; in test [4] (setting [7]) it was -57%; in test [4] (setting [8]), -6%; in test [4] (at 50.0 µM), 79.5% (active). In addition, the growth inhibition was -71% in test [5] (setting [7]); -41% in test [5] (setting [8]); 54.6% in test [5] (at 50.0 µM); -96% in test [6] (setting [7]); -16% in test [6] (setting [8]); 82.8% (active) in test [6] (at 50.0 µM).

For `COCCNC(=O)C1C(=O)N(CCOC)C(=O)/C1=N/N` (centres undefined), the growth inhibition was 1% in test [1] (setting [7]); -1% in test [1] (setting [8]); -33.3% in test [1] (at 50.0 µM); 1% in test [2] (setting [7]); 5% in test [2] (setting [8]); 0.6% in test [2] (at 50.0 µM). Also, the growth inhibition is 8% in test [3] (setting [7]); -1% in test [3] (setting [8]); 13.6% in test [3] (at 50.0 µM); -2% in test [4] (setting [7]); 6% in test [4] (setting [8]); 35% in test [4] (at 50.0 µM). For the same compound, the growth inhibition in test [5] (setting [7]) is 0%; in test [5] (setting [8]), 20%; in test [5] (at 50.0 µM), -0.25%; in test [6] (setting [7]) it was -3%; in test [6] (setting [8]), -2%; in test [6] (at 50.0 µM), 5.5%.

Turning to `O=S(=O)(c1cc(Cl)c(Cl)cc1Cl)N(CCCCCN(S(=O)(=O)c1cc(Cl)c(Cl)cc1Cl)S(=O)(=O)c1cc(Cl)c(Cl)cc1Cl)S(=O)(=O)c1cc(Cl)c(Cl)cc1Cl`, the growth inhibition in test [1] (setting [7]) was -9%; in test [1] (setting [8]), -3%; in test [1] (at 50.0 µM), 98.6% (active); in test [2] (setting [7]), -11%; in test [2] (setting [8]), -13%; in test [2] (at 50.0 µM) it was 98.2% (active). For the same compound, the growth inhibition was -14% in test [3] (setting [7]); -23% in test [3] (setting [8]); 97.1% (active) in test [3] (at 50.0 µM); -10% in test [4] (setting [7]); -8% in test [4] (setting [8]); 96% (active) in test [4] (at 50.0 µM). Moreover, the growth inhibition is 19% in test [5] (setting [7]); 4% in test [5] (setting [8]); 98.9% (active) in test [5] (at 50.0 µM); -29% in test [6] (setting [7]); -17% in test [6] (setting [8]); 97.8% (active) in test [6] (at 50.0 µM).

On to `CC(C=O)Cc1ccccc1` (centres undefined), for which the growth inhibition in test [1] (setting [7]) is 2%; in test [1] (setting [8]), -6%; in test [1] (at 50.0 µM), -8.9%; in test [2] (setting [7]), 5%; in test [2] (setting [8]) it was -1%; in test [2] (at 50.0 µM), -8.05%. The growth inhibition is 3% in test [3] (setting [7]); -4% in test [3] (setting [8]); -3.35% in test [3] (at 50.0 µM); -2% in test [4] (setting [7]); -8% in test [4] (setting [8]); 37% in test [4] (at 50.0 µM). Besides, the growth inhibition in test [5] (setting [7]) was -1%; in test [5] (setting [8]), -4%; in test [5] (at 50.0 µM), 10.3%; in test [6] (setting [7]), -4%; in test [6] (setting [8]) it was -8%; in test [6] (at 50.0 µM) it was -1.45%.

Take `Cc1ccc(NC(=S)SCc2ccc(Cl)cc2)cc1Cl`: the growth inhibition is 33% in test [1] (setting [7]); 97% (active) in test [1] (setting [8]); 90.5% (active) in test [1] (at 50.0 µM); 19% in test [2] (setting [7]); 98% (active) in test [2] (setting [8]); 92.3% (active) in test [2] (at 50.0 µM). The growth inhibition in test [3] (setting [7]) was 44%; in test [3] (setting [8]), 99% (active); in test [3] (at 50.0 µM), 92.2% (active); in test [4] (setting [7]), 40%; in test [4] (setting [8]) it was 98% (active); in test [4] (at 50.0 µM), 89.8% (active). For the same compound, the growth inhibition is 55% in test [5] (setting [7]); 99% (active) in test [5] (setting [8]); 91.9% (active) in test [5] (at 50.0 µM); 23% in test [6] (setting [7]); 97% (active) in test [6] (setting [8]); 91% (active) in test [6] (at 50.0 µM).

Consider `O=[N+]([O-])/C(Cl)=C(/C(Cl)=C(Cl)Cl)N1CCCCC1`, for which the growth inhibition is -3% in test [1] (setting [7]); 16% in test [1] (setting [8]); 28.6% in test [1] (at 50.0 µM); 8% in test [2] (setting [7]); 25% in test [2] (setting [8]); 11.7% in test [2] (at 50.0 µM). Also, the growth inhibition in test [3] (setting [7]) was 14%; in test [3] (setting [8]), 27%; in test [3] (at 50.0 µM) it was 34.1%; in test [4] (setting [7]), 13%; in test [4] (setting [8]), 22%; in test [4] (at 50.0 µM) it was 1.5%. Also, the growth inhibition is 22% in test [5] (setting [7]); 34% in test [5] (setting [8]); 23.6% in test [5] (at 50.0 µM); 2% in test [6] (setting [7]); 27% in test [6] (setting [8]); 43.1% in test [6] (at 50.0 µM).

For `Cc1c2oc3c(C)ccc(C(=O)NC4C(=O)NC(C(C)C)C(=O)N5CCCCC5C(=O)N(C)CC(=O)N(C)C(C(C)C)C(=O)OC4C)c3nc-2c(C(=O)NC2C(=O)NC(C(C)C)C(=O)N3CCCCC3C(=O)N(C)CC(=O)N(C)C(C(C)C)C(=O)OC2C)c(N)c1=O` (centres undefined) (I: TV[Pip][Sar][NMeV] / II: TV[Pip][Sar][NMeV]; ester I:1-I:C, II:1-II:C; linker I:N-II:N via Actinocin(9to1); configuration not given here), the growth inhibition in test [1] (setting [7]) is -11%; in test [1] (setting [8]), 91% (active); in test [1] (at 50.0 µM) it was 69.4%; in test [2] (setting [7]) it was -22%; in test [2] (setting [8]) it was 43%; in test [2] (at 50.0 µM), 48.3%. Besides, the growth inhibition in test [3] (setting [7]) is 7%; in test [3] (setting [8]), 28%; in test [3] (at 50.0 µM), 59.4%; in test [4] (setting [7]), 6%; in test [4] (setting [8]) it was 64%; in test [4] (at 50.0 µM) it was 29.3%. Also, the growth inhibition in test [5] (setting [7]) was 0%; in test [5] (setting [8]) it was 80% (active); in test [5] (at 50.0 µM) it was 73.6% (active); in test [6] (setting [7]), 10%; in test [6] (setting [8]), 79% (active); in test [6] (at 50.0 µM), 45.6%.

On to `CCOC(=O)C(=Cc1cccnc1C)C(=O)OCC`, for which the growth inhibition in test [1] (setting [7]) was 16%; in test [1] (setting [8]), 1%; in test [1] (at 50.0 µM), 70.9% (active); in test [2] (setting [7]) it was -3%; in test [2] (setting [8]), 4%; in test [2] (at 50.0 µM), 51.7%. Also, the growth inhibition in test [3] (setting [7]) was 42%; in test [3] (setting [8]), 4%; in test [3] (at 50.0 µM), 60.7%; in test [4] (setting [7]) it was 16%; in test [4] (setting [8]), 27%; in test [4] (at 50.0 µM), 45.9%. Further, the growth inhibition is -31% in test [5] (setting [7]); -14% in test [5] (setting [8]); 73.2% (active) in test [5] (at 50.0 µM); -8% in test [6] (setting [7]); 1% in test [6] (setting [8]); 57.7% in test [6] (at 50.0 µM).
